The values below come from PubChem BioAssay (NCI).

About 79,000 compounds went through this panel and 15% of them were active in at least one assay; those are over-represented in the sample as a whole. A number with no mark means an inactive call. Calls of active or inactive are those of the source. Cut-off read from the data, not from the text of the source: active = growth inhibition above about 70%; inactive = the rest.

A short description of this test: NCI Yeast Anticancer Drug Screen. Data for the wt2 strain (AID 169).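 Note: 0% = growth of vehicle-treated yeast cultures.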 The note with it: S. cerevisiae wt2 strain growth inhibition, stronger effect = higher value. The method, then:
Growth inhibition of yeast strains with defined genetic alterations is measured as a screen for potential anti-cancer activity. Selected strains with alterations in DNA damage repair or cell cycle control were exposed to compounds and growth inhibition was measured relative to vehicle treated controls. The strain used in this assay is wt2

`CC(=O)Nc1ccc(/C=C(\C#N)c2ccc(C)cc2)cc1`: the growth inhibition by setting is: (at 1.2 µM) -1%; (at 3.7 µM) 9%; (at 11.0 µM) 6%; (at 33.0 µM) 5%; (at 100.0 µM) 0%.
On the same counts, the results for `CC(=O)Nc1ccc2c(c1)C(=Nc1ccc(C(=O)O)cc1)c1ccccc1-2` are -2%, -2%, -2%, 9% and 93% (active).
Take `CC(C)/C(Cl)=N\OC(=O)Nc1ccc(F)cc1`: the growth inhibition (at 1.2 µM) is -1%; the growth inhibition (at 3.7 µM) was -2%; the growth inhibition (at 11.0 µM) was 3%; the growth inhibition (at 33.0 µM) was 86% (active); the growth inhibition (at 100.0 µM) is 99% (active).
On to `Oc1cccc2c(Cl)ccnc12`, for which the growth inhibition is, setting by setting: (at 1.2 µM) 38%; (at 3.7 µM) 97% (active); (at 11.0 µM) 98% (active); (at 33.0 µM) 97% (active); (at 100.0 µM) 98% (active).
`Cc1cc(S(=O)(=O)/N=C(/NN)NNc2cccc(C(F)(F)F)n2)c(S)cc1Cl`: the growth inhibition was 0% (at 1.2 µM); -2% (at 3.7 µM); -3% (at 11.0 µM); -5% (at 33.0 µM); 18% (at 100.0 µM).
For `c1ccc(-c2nc3cccnc3s2)cc1`, in that order: -2%, -3%, -3%, -5% and 0%.
As to `O=C1C=CC(=C(c2ccccc2)c2ccccc2)c2ccccc21`, the growth inhibition by setting is: (at 1.2 µM) -6%; (at 3.7 µM) -4%; (at 11.0 µM) 0%; (at 33.0 µM) -4%; (at 100.0 µM) -3%.
Regarding `COC(=O)C1=C(C)NC(C)=C(C(=O)OCCCN2CCC(c3ccccc3)(c3ccccc3)CC2)C1c1cccc([N+](=O)[O-])c1` (stereo not given), the growth inhibition by setting is: (at 1.2 µM) -4%; (at 3.7 µM) 25%; (at 11.0 µM) 98% (active); (at 33.0 µM) 97% (active); (at 100.0 µM) 91% (active).
